Measurements from PubChem BioAssay (NCI).
About 83,000 compounds went through this panel and 20% of them were active in at least one assay; those are over-represented in the sample as a whole.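 Activity criterion: percent growth below 10, measured after cells in 96-well plates were exposed to a single compound concentration for 48 hours.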 The source made the active and inactive calls.

What was measured:
Experiment in all cases: NCI-60 one-dose screen, 48 h (100 = growth as untreated, 0 = no growth, -100 = all killed)
Conditions in all cases: 10 µM unless noted
SK-MEL-2 melanoma = system: SK-MEL-2 melanoma
EKVX NSCLC = system: EKVX NSCLC
SN12C renal = system: SN12C renal
UO-31 renal = system: UO-31 renal
TK-10 renal = system: TK-10 renal
ACHN renal = system: ACHN renal
CAKI-1 renal = system: CAKI-1 renal
A498 renal = system: A498 renal
CCRF-CEM leukemia = system: CCRF-CEM leukemia
MOLT-4 leukemia = system: MOLT-4 leukemia

Measured: growth

CCOC(=O)C1=C(C)C(Cl)=N/C1=C\c1[nH]c(Cl)c(C)c1C(=O)OCC
inactive: SK-MEL-2 melanoma 109% | EKVX NSCLC 99.5% | SN12C renal 100% | UO-31 renal 86.5% | TK-10 renal 109% | ACHN renal 107% | CAKI-1 renal 94.5% | A498 renal 104% | CCRF-CEM leukemia 51.9%

CCN1C(=O)N(CC)C2C1NN=c1s/c(=C\c3ccc(C(F)(F)F)cc3)c(=O)n12 (stereo not given)
active: A498 renal 8.73% | CCRF-CEM leukemia 5.13%
inactive: SK-MEL-2 melanoma 56.1% | EKVX NSCLC 48.5% | SN12C renal 24.2% | UO-31 renal 34.3% | TK-10 renal 59.7% | ACHN renal 27.6% | CAKI-1 renal 25.9%

CC(=C(c1ccc(OCCN2CCCCC2)cc1)c1ccc(OCCN2CCCCC2)cc1)c1ccc(Cl)cc1
active: SK-MEL-2 melanoma -82.9% | EKVX NSCLC -86.4% | SN12C renal -91.1% | UO-31 renal -96% | TK-10 renal -88.5% | ACHN renal -99.1% | CAKI-1 renal -98.4% | A498 renal -85.9% | CCRF-CEM leukemia -71.5% | MOLT-4 leukemia -71.2%

O=S(=O)(Oc1ccc(Br)cc1)c1ccc(Cl)cc1
inactive: SK-MEL-2 melanoma 116% | EKVX NSCLC 95.7% | SN12C renal 105% | UO-31 renal 82.3% | TK-10 renal 84.1% | ACHN renal 117% | CAKI-1 renal 105% | A498 renal 86.6% | CCRF-CEM leukemia 97%

NC1(CO)COC(c2ccccc2)OC1 (stereo not given)
inactive: SK-MEL-2 melanoma 102% | EKVX NSCLC 118% | SN12C renal 104% | UO-31 renal 87.6% | TK-10 renal 96.5% | ACHN renal 96.3% | CAKI-1 renal 103% | A498 renal 107% | CCRF-CEM leukemia 99.4%

CNCc1cccc2c1OCCOCCOCCNS(=O)(=O)c1ccc(cc1)-c1cnc(N)c(n1)C(=O)N2
inactive: SK-MEL-2 melanoma 30% | EKVX NSCLC 77.4% | SN12C renal 19.2% | UO-31 renal 77.6% | TK-10 renal 41.7% | ACHN renal 54.7% | CAKI-1 renal 28.4% | A498 renal 51.5%
active: CCRF-CEM leukemia 7.66%

CC(C)(C)n1cc(-c2ccnc(NCCNS(=O)(=O)c3ccc(O)cc3)c2)c(-c2cccc(O)c2)n1
inactive: SK-MEL-2 melanoma 108% | EKVX NSCLC 104% | SN12C renal 98.3% | UO-31 renal 91.2% | TK-10 renal 116% | ACHN renal 98.2% | CAKI-1 renal 103% | A498 renal 88.8% | CCRF-CEM leukemia 92.7%

O=C(N/N=C\c1cccc([N+](=O)[O-])c1)N/N=C/c1cccc([N+](=O)[O-])c1
inactive: SK-MEL-2 melanoma 108% | EKVX NSCLC 98% | SN12C renal 96.8% | UO-31 renal 86.8% | TK-10 renal 117% | ACHN renal 98.6% | CAKI-1 renal 95.8% | A498 renal 82.3% | CCRF-CEM leukemia 98.7%

CCNC(=O)Oc1ccc(/C(=C(/C)Cc2ccc(OC)cc2)c2ccc(OCCN3CCCCC3)cc2)cc1
inactive: SK-MEL-2 melanoma 92.3% | EKVX NSCLC 79.8% | SN12C renal 71.4% | UO-31 renal 50.5% | TK-10 renal 82.6% | ACHN renal 94.8% | CAKI-1 renal 90% | A498 renal 90.8% | CCRF-CEM leukemia 36.5%

Cc1nc2sc(C(=O)Nc3cccc(Br)c3C)c(N)c2cc1C(O)c1ccccc1 (stereo not given)
active: SN12C renal 8.12% | A498 renal -12.8%
inactive: SK-MEL-2 melanoma 29.7% | EKVX NSCLC 39.7% | UO-31 renal 30.9% | TK-10 renal 44.7% | ACHN renal 21.9% | CAKI-1 renal 20.4% | CCRF-CEM leukemia 17.2%

CC1(C)NCCC[C@]2(C)[C@H]3CC[C@H]4[C@H]5[C@H](C(=O)/C=C/c6cccnc6)CCC[C@]5(CO)CC[C@@]4(C)[C@]3(C)CC[C@@H]12
inactive: SK-MEL-2 melanoma 96.9% | EKVX NSCLC 79.2% | SN12C renal 58.5% | UO-31 renal 57.8% | TK-10 renal 106% | ACHN renal 80.4% | CAKI-1 renal 47.8% | A498 renal 93.9% | CCRF-CEM leukemia 36%

O=C(O)COc1ccc(Cl)c(Cl)c1
inactive: SK-MEL-2 melanoma 118% | EKVX NSCLC 104% | SN12C renal 114% | UO-31 renal 108% | TK-10 renal 116% | ACHN renal 107% | CAKI-1 renal 107% | A498 renal 110% | CCRF-CEM leukemia 100% | MOLT-4 leukemia 101%

C=C(C)[C@@H]1CC[C@]2(C(=O)N3CCN(C)CC3)CC[C@]3(C)[C@H](CC[C@@H]4[C@@]5(C)CC[C@H](OC(=O)c6ccccc6C(=O)O)C(C)(C)[C@@H]5CC[C@]43C)[C@@H]12
inactive: SK-MEL-2 melanoma 107% | EKVX NSCLC 98.4% | SN12C renal 93.5% | UO-31 renal 77.7% | TK-10 renal 106% | ACHN renal 100% | CAKI-1 renal 83.9% | A498 renal 74.9% | CCRF-CEM leukemia 97.1% | MOLT-4 leukemia 88.7%

C=CCN1C(=O)c2cccc3c(N4CCOCC4)ccc(c23)C1=O
active: SK-MEL-2 melanoma -28.1% | EKVX NSCLC -7.17% | UO-31 renal -3.07% | TK-10 renal -12.9% | CAKI-1 renal -39.5% | A498 renal -57% | CCRF-CEM leukemia -7.18% | MOLT-4 leukemia -21.2%
inactive: SN12C renal 17% | ACHN renal 18.6%

COc1ccc(/C=C/C(c2cc(OC)c(OC)c(OC)c2)n2cncn2)cc1 (stereo not given)
inactive: SK-MEL-2 melanoma 12.9% | EKVX NSCLC 66% | SN12C renal 62% | UO-31 renal 64.4% | TK-10 renal 48.5% | ACHN renal 57.5% | CAKI-1 renal 51.6% | A498 renal 36.4% | CCRF-CEM leukemia 35.1% | MOLT-4 leukemia 39.4%

COc1ccc(C2=NN(C(C)=O)C(c3cn(-c4ccccc4)nc3-c3ccc(Cl)cc3)C2)cc1 (stereo not given)
inactive: SK-MEL-2 melanoma 63.7% | EKVX NSCLC 41.3% | SN12C renal 32.8% | UO-31 renal 38.5% | TK-10 renal 12.1% | CAKI-1 renal 28% | A498 renal 80.2% | CCRF-CEM leukemia 24% | MOLT-4 leukemia 43.6%
active: ACHN renal 8.45%

COc1ccc(C(=O)N2c3ccccc3Sc3ccccc32)c(C(F)(F)F)c1
active: A498 renal 8.71%
inactive: SK-MEL-2 melanoma 47% | EKVX NSCLC 45.6% | SN12C renal 40.1% | UO-31 renal 39.8% | TK-10 renal 57.4% | ACHN renal 32.5% | CAKI-1 renal 31.8% | CCRF-CEM leukemia 22.4% | MOLT-4 leukemia 15.1%

Cc1c(CC(=S)N2CCOCC2)nnn1-c1cccc(C(F)(F)F)c1
inactive: SK-MEL-2 melanoma 111% | EKVX NSCLC 104% | SN12C renal 103% | UO-31 renal 82.9% | TK-10 renal 104% | ACHN renal 106% | CAKI-1 renal 93.2% | A498 renal 102% | CCRF-CEM leukemia 103% | MOLT-4 leukemia 102%

Nc1ncnc2c1N=C(c1ccc3c(c1)OCO3)CC(c1cccc(Nc3ccnc4cc(C(F)(F)F)ccc34)c1)N2 (stereo not given)
inactive: SK-MEL-2 melanoma 88% | EKVX NSCLC 89.5% | SN12C renal 75.5% | UO-31 renal 76.9% | TK-10 renal 99% | ACHN renal 98.3% | CAKI-1 renal 78.4% | A498 renal 74.5% | CCRF-CEM leukemia 64.8% | MOLT-4 leukemia 93.5%

CC(C)(C)c1cc(Cl)c(O)c(CNCCO)c1
inactive: SK-MEL-2 melanoma 113% | EKVX NSCLC 101% | SN12C renal 109% | UO-31 renal 99.7% | TK-10 renal 105% | ACHN renal 110% | CAKI-1 renal 94.1% | A498 renal 89.4% | CCRF-CEM leukemia 110% | MOLT-4 leukemia 115%

N#Cc1cccc(C2C3=C(COC3=O)N(CCO)c3cc4c(cc32)OCO4)c1 (stereo not given)
active: CCRF-CEM leukemia 7.91%
inactive: SK-MEL-2 melanoma 26.8% | EKVX NSCLC 51.8% | SN12C renal 44.2% | UO-31 renal 43.4% | TK-10 renal 50% | ACHN renal 39.2% | CAKI-1 renal 29.7% | A498 renal 11.9% | MOLT-4 leukemia 24.8%

COc1ccc2c(c1)c(-c1nc(-c3c[nH]c4ncccc34)cs1)cn2CCO
active: A498 renal -0.474%
inactive: SK-MEL-2 melanoma 48.7% | EKVX NSCLC 34.9% | SN12C renal 63.5% | UO-31 renal 16.1% | TK-10 renal 58.3% | ACHN renal 26.7% | CAKI-1 renal 35.5% | CCRF-CEM leukemia 41.3% | MOLT-4 leukemia 55%

Cc1c2ccncc2c(C)c2c1c1cc(CO)ccc1n2C
active: SK-MEL-2 melanoma -7.55% | EKVX NSCLC 1.54% | SN12C renal 6.64% | UO-31 renal 3.77% | TK-10 renal -21.4% | ACHN renal 0.85% | CAKI-1 renal 8.35% | A498 renal -81.7% | CCRF-CEM leukemia 8.76% | MOLT-4 leukemia 6.68%

O=c1nc(-c2ccccc2)c2cc(-c3ccc(C(F)(F)F)nc3)ccc2[nH]1
inactive: SK-MEL-2 melanoma 103% | EKVX NSCLC 97.8% | SN12C renal 102% | UO-31 renal 75.8% | TK-10 renal 99.9% | ACHN renal 96.5% | CAKI-1 renal 93.1% | A498 renal 104% | CCRF-CEM leukemia 46.5% | MOLT-4 leukemia 83.3%

CN(Cc1cc(Br)cc(Br)c1O)Cc1cc(Br)cc(Br)c1O
inactive: SK-MEL-2 melanoma 51% | EKVX NSCLC 54.8% | SN12C renal 45.1% | UO-31 renal 23.4% | TK-10 renal 40.6% | ACHN renal 31.4% | CAKI-1 renal 24.6% | A498 renal 66.5% | CCRF-CEM leukemia 18.2% | MOLT-4 leukemia 21.5%

CCCCNC(=O)Oc1ccc(/C(=C(/C)Cc2ccc(OC)cc2)c2ccc(OCCN3CCCCC3)cc2)cc1
inactive: SK-MEL-2 melanoma 113% | EKVX NSCLC 76.3% | SN12C renal 73.9% | UO-31 renal 51% | TK-10 renal 84.4% | ACHN renal 91.3% | CAKI-1 renal 83.6% | A498 renal 96.3% | CCRF-CEM leukemia 42.8% | MOLT-4 leukemia 33.6%

N#CSc1c[nH]c2cccc(/C=C/C(=O)/C=C(O)/C=C/c3cccc4[nH]cc(SC#N)c34)c12
active: SK-MEL-2 melanoma -58.8% | EKVX NSCLC -23.9% | SN12C renal -71.2% | UO-31 renal -87.3% | TK-10 renal -44.8% | ACHN renal -85.6% | CAKI-1 renal -70% | A498 renal -12.7% | CCRF-CEM leukemia -22.1% | MOLT-4 leukemia -39%
